Experimental data from the supplement of paper PMC12645437, “Orthogonal IMiD-Degron Pairs Induce Selective Protein Degradation in Cells” (ACS Chemical Biology, 2025).
Over roughly 8,300 sequences, “log2 fold change of degron read counts, EGFP-low vs EGFP+ sorted cells (limma voom), compound-induced degradation” has its median near -1.1; the highest 2% begin near 3.2. For the sample, the highest values were picked, then their nearest neighbours and some sequences at random.

T1: CRBN, Q96SW2
T1 chain: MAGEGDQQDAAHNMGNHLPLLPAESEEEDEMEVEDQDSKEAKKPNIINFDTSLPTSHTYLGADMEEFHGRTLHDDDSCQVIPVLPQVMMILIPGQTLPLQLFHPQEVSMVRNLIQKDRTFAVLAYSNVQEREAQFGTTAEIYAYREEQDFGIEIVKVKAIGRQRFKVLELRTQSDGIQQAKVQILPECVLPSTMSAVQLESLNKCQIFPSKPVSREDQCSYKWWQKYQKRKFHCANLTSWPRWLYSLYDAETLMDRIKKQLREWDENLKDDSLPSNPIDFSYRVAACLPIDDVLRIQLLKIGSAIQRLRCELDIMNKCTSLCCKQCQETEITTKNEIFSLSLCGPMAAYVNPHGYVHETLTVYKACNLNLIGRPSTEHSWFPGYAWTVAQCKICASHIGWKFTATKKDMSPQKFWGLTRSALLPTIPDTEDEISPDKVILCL

B1: 46F_47W_49P_50Q_52G_53A_54T_55F_67L_, Q9UKT9 (peptide)
chain: FWCPQCGATFTQKGNLLRHIKL
B2: 46F_47M_49D_50Q_52G_53A_54A_55F_67L_, Q9UKT9 (peptide)
chain: FMCDQCGAAFTQKGNLLRHIKL
B3: 46L_47Y_49N_50Q_52G_53F_54L_55C_67L_, Q9UKT9 (peptide)
chain: LYCNQCGFLCTQKGNLLRHIKL
B4: 46F_47E_49E_50I_52G_53R_54S_55F_67L_, Q9UKT9 (peptide)
chain: FECEICGRSFTQKGNLLRHIKL
B5: 46F_47N_49E_50Q_52G_53A_54W_55F_67L_, Q9UKT9 (peptide)
chain: FNCEQCGAWFTQKGNLLRHIKL
B6: 46F_47L_49D_50I_52G_53A_54D_55F_67L_, Q9UKT9 (peptide)
chain: FLCDICGADFTQKGNLLRHIKL
B7: 46F_47H_49P_50I_52G_53R_54N_55F_67L_, Q9UKT9 (peptide)
chain: FHCPICGRNFTQKGNLLRHIKL
B8: 46F_47E_49E_50I_52G_53A_54D_55F_67L_, Q9UKT9 (peptide)
chain: FECEICGADFTQKGNLLRHIKL
B9: 46L_47V_49P_50I_52G_53F_54N_55C_67L_, Q9UKT9 (peptide)
chain: LVCPICGFNCTQKGNLLRHIKL
B10: 46L_47W_49P_50I_52G_53F_54P_55C_67L_, Q9UKT9 (peptide)
chain: LWCPICGFPCTQKGNLLRHIKL
B11: 46F_47I_49P_50I_52G_53A_54D_55F_67L_, Q9UKT9 (peptide)
chain: FICPICGADFTQKGNLLRHIKL
B12: 46F_47A_49P_50I_52G_53A_54P_55F_67L_, Q9UKT9 (peptide)
chain: FACPICGAPFTQKGNLLRHIKL
B13: 46F_47A_49P_50I_52G_53A_54M_55F_67L_, Q9UKT9 (peptide)
chain: FACPICGAMFTQKGNLLRHIKL
B14: 46F_47M_49P_50I_52G_53A_54P_55F_67L_, Q9UKT9 (peptide)
chain: FMCPICGAPFTQKGNLLRHIKL
B15: 46F_47I_49P_50I_52G_53A_54P_55F_67L_, Q9UKT9 (peptide)
chain: FICPICGAPFTQKGNLLRHIKL
B16: 46F_47M_49P_50I_52G_53A_54M_55F_67L_, Q9UKT9 (peptide)
chain: FMCPICGAMFTQKGNLLRHIKL
B17: 46F_47I_49P_50I_52G_53H_54P_55F_67L_, Q9UKT9 (peptide)
chain: FICPICGHPFTQKGNLLRHIKL
B18: 46F_47M_49P_50I_52G_53A_54D_55F_67L_, Q9UKT9 (peptide)
chain: FMCPICGADFTQKGNLLRHIKL
B19: 46F_47A_49P_50I_52G_53A_54D_55F_67L_, Q9UKT9 (peptide)
chain: FACPICGADFTQKGNLLRHIKL
B20: 46F_47Q_49P_50I_52G_53A_54F_55F_67L_, Q9UKT9 (peptide)
chain: FQCPICGAFFTQKGNLLRHIKL
B21: 46F_47Q_49P_50I_52G_53A_54P_55F_67L_, Q9UKT9 (peptide)
chain: FQCPICGAPFTQKGNLLRHIKL
B22: 46F_47Q_49P_50I_52G_53R_54P_55F_67L_, Q9UKT9 (peptide)
chain: FQCPICGRPFTQKGNLLRHIKL

Target: T1, CRBN, Q96SW2
Assay: log2 fold change of degron read counts, EGFP-low vs EGFP+ sorted cells (limma voom), compound-induced degradation; higher = more compound-induced degradation of the degron-EGFP fusion; degrons are variants of IKZF1/3 zinc finger 2; compound dose not given here
Details: Jurkat, 18 h
[1] = compound: compound 19 (5-tert-butyl-thalidomide)
[2] = compound: compound 22 (5-morpholino-thalidomide)
[3] = compound: compound 33 (diphenyl IMiD analogue)
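Note: pooled lentiviral library of zinc finger degron-EGFP fusions in mCherry-positive Jurkat cells, FACS-sorted after compound exposure, with degron abundance counted by next-generation sequencing.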

| Sequence | log2 fold change of degron read counts [1] | log2 fold change of degron read counts [2] | log2 fold change of degron read counts [3] | log2 fold change of degron read counts (compound: thalidomide) |
| --- | --- | --- | --- | --- |
| B1 | -0.373 | 1.49 | 0.797 | -1.24 |
| B2 | -1.96 | -2.12 | 0.439 | -2.32 |
| B3 | -1.29 | -1.42 | -1.67 | -1.29 |
| B4 | -2.51 | -3.16 | -1.24 | -1.32 |
| B5 | -2.53 | -2.58 | -2.99 | -2.13 |
| B6 | -2.36 | -3.49 | -2.12 | -2.22 |
| B7 | -0.818 | -0.983 | -0.208 | -0.527 |
| B8 | -1.96 | -2.74 | 0.273 | 0.225 |
| B9 | -0.376 | 1.56 | 1.51 | 2.74 |
| B10 | 1.54 | 1.47 | 1.88 | 1.22 |
| B11 | -0.647 | 0.966 | 1.15 | 1.89 |
| B12 | 3.7 | 3.03 | 1.56 | 2.64 |
| B13 | 2.8 | 1.12 | 0.702 | 0.265 |
| B14 | 3.36 | 3.49 | 3.09 | 2.98 |
| B15 | 1.94 | 3.65 | 2.52 | 3.16 |
| B16 | -0.414 | -0.22 | 1.72 | 0.511 |
| B17 | -1.76 | -0.823 | -0.563 | 0.027 |
| B18 | -1.3 | -0.0353 | 2.99 | 1.23 |
| B19 | 2.75 | 0.745 | 0.673 | 0.2 |
| B20 | -1.33 | -0.0266 | 2.3 | 2.67 |
| B21 | 3.38 | 3.6 | 2.53 | 3.65 |
| B22 | 0.103 | 1.27 | 0.384 | 2.92 |
